Source: PubChem BioAssay (NMMLSC)
Bead autofluor: compound fluorescence in toxin protease inhibitor counterscreen | compound autofluorescence counterscreen, microsphere flow cytometry; hits give high values | fluorescence intensity (no concentration beside the values) | actives 3.1% (n = 360,000) | AID 624483; in the data active means fluorescence intensity above about 16000; inconclusive means no clear call, values can overlap the other calls
Anthrax LF inh2: inhibitors of Bacillus anthracis lethal factor protease; P15917; multiplex microsphere protease cleavage assay, LF; inhibition, % at 10 µM; actives 0.12% (n = 360,000); AID 588501; further: plate controls were buffer without enzyme for full effect and enzyme alone for no effect
Target sequence (P15917 whole entry, looked up): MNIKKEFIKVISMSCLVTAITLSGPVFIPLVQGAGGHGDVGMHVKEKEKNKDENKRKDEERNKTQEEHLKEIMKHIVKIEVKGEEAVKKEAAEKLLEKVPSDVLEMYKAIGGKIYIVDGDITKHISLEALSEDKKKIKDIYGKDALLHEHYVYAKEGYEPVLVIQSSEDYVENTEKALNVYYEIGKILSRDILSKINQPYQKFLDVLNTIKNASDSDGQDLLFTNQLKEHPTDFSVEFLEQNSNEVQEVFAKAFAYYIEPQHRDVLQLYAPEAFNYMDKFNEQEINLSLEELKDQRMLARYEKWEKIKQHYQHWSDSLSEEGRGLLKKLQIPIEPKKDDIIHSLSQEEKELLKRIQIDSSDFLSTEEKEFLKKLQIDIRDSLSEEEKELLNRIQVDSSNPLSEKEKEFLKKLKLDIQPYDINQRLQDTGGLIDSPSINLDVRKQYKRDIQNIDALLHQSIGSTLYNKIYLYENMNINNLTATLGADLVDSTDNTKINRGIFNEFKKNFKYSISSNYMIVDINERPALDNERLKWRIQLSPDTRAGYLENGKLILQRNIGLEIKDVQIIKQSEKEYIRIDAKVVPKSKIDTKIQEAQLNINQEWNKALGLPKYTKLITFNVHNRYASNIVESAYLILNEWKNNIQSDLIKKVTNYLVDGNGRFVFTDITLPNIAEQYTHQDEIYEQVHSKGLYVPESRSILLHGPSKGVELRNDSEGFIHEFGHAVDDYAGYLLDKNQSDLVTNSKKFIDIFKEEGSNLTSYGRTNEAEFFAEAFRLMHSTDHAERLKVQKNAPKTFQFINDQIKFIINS
BoNT-A LC inh2: BoNT A light chain protease inhibition | multiplex microsphere protease substrate cleavage, flow cytometry | actives 0.17% (n = 360,000) | inhibition, % at 10 µM; further: plate controls were buffer without enzyme for full effect and enzyme alone for no effect
BoNT F protease: BoNT F light chain protease inhibition; Multiplex microsphere protease cleavage assay, flow cytometry; inhibition, % at 10 µM; actives 0.22% (n = 360,000); AID 588497; in the data active means inhibition above about 35%, passing the limit was not always enough; inconclusive means no clear call, values can overlap the other calls; further: plate controls were buffer without enzyme for full effect and enzyme alone for no effect
* = called active by the depositor; ? = inconclusive. Most compounds without a hit are left out; they make up all but 3.5% or so of the library. Unless noted, no stated cut-off is given here; in the data, active means inhibition above about 30%; inconclusive means no clear call, values can overlap the other calls; inactive means below that.

SMILES | Bead autofluor | Anthrax LF inh2 | BoNT-A LC inh2 | BoNT F protease
O=C(C[C@H]1C[C@@H]2c3cc(NC(=O)c4ccc5c(c4)OCO5)ccc3O[C@@H]2[C@H](CO)O1)NCc1cc(F)ccc1F | 3404 | -1.1 | 0.1 | -2.4
CCN(CC(=O)Nc1ccc2c(c1)OCCO2)C(=O)c1ccc(Cl)cc1Cl | ? | 4.1 | -2.9 | -6.3
COc1cc2nc(SCc3ccc(Cl)cc3Cl)n(Cc3cccs3)c(=N)c2cc1OC | 20638* | -3.5 | 0.4 | -1.0
C/C(CCc1ccc2c(c1)OCO2)=N\N=C1\NC(=O)CC(C(=O)Nc2ccc(Cl)cc2)S1 (stereo not drawn) | 21037* | -1.5 | -2.9 | -3.9
COc1cc2c(cc1NC(=O)CCCCCN1C(=O)CCC1=O)oc1ccccc12 | 24230* | -0.5 | -0.5 | -2.5
Cc1ccc(S(=O)(=O)NC(=O)Nc2ccc(F)cc2)cc1 | 16339* | -2.2 | 0.4 | 2.9
COc1ccc2[nH]c3c(=O)n(CCCCC(=O)NCCN4CCCC4)c(=S)[nH]c3c2c1 | 17189* | -0.5 | -1.5 | -6.6
CCN(CC)S(=O)(=O)c1ccc(N2CCCCC2)c(NC(=O)/C=C/c2ccc(OC)c(OC)c2)c1 | 2267 | 0.0 | 4.5 | 34.0
CC(C)Oc1ccc(NC(N)=O)cc1 | 8881 | 8.3 | -0.5 | -1.8
CC1CCc2c(sc(NC(=O)c3cccn3C)c2C(N)=O)C1 (stereo not drawn) | 4340 | -8.1 | 0.6 | -2.6
CCOC(=O)CC(=O)CSc1ccc2nnc(-c3ccc(C)cc3)n2n1 | 22080* | -7.2 | 1.9 | 3.9
O=C(Nc1ccc2c(c1)OCCO2)c1ccc(S(=O)(=O)N2CCCCC2)cc1 | 16458* | -3.7 | -0.1 | -2.3
N#Cc1cccc(NC(=O)CSc2ccc3c4c(cccc24)C(=O)c2ccccc2-3)c1 | 7954 | 27.6 | 43.6* | 43.2*
CC(=O)Nc1cccc(-c2ccnc3c2CC(C)(C(=O)Nc2ccc(C(C)C)cc2)O3)c1 (stereo not drawn) | 3457 | -10.5 | -0.1 | -0.9
CC1(C)NC(=O)N(CC(=O)Nc2nc(-c3ccc(F)cc3)cs2)C1=O | 18087* | -8.0 | 3.1 | 1.4
Cc1ccc(C)c(Cn2cnc3c(nnn3-c3ccc(F)cc3)c2=O)c1 | 16844* | 0.6 | -1.3 | 0.1
O=C(NCc1ccccn1)C(=O)NCC1OCCN1S(=O)(=O)c1ccc(F)cc1 (stereo not drawn) | 4500 | 0.2 | -2.4 | 13.1
CCOC(=O)N1CCN(C(=O)C2CCN(S(=O)(=O)c3c(C)cc(C)cc3C)CC2)CC1 | 16613* | 2.5 | -1.6 | -4.6
NS(=O)(=O)c1ccc(CCNC(=O)CCNS(=O)(=O)c2ccccc2C(F)(F)F)cc1 | 3822 | 2.0 | -0.2 | 5.3
CCNC(=S)NNC(=O)c1cc(C2CC2)nc2ccccc12 | 22689* | -0.5 | -1.6 | 1.8
Cc1ccc(-c2nnn(CC(=O)N(c3cccc(O)c3)C(C(=O)NC(C)(C)C)c3cccs3)n2)o1 (stereo not drawn) | 16505* | -2.0 | 0.0 | 0.0
Cc1ccc(C(=O)COC(=O)CCN2C(=O)C3C4C=CC(C5CC45)C3C2=O)cc1 (stereo not drawn) | 4166 | 2.3 | 0.5 | -0.3
COc1ccccc1N(CC(=O)Nc1ccc(S(=O)(=O)N2CCCCC2)cc1)S(C)(=O)=O | 22900* | -1.6 | ? | -4.5
CCn1c(SCC(=O)N/N=C/c2ccc(OC)c(OC)c2)nc2ccccc21 | 22575* | -0.3 | 1.1 | -1.9
Cc1cc(C)c2c(n1)nn1c(NCCN3CCOCC3)cc(C)nc21 | 23370* | 0.1 | 0.2 | 3.8
SMILES | Bead autofluor | Anthrax LF inh2 | BoNT-A LC inh2 | BoNT F protease
O=C(NO)c1cc(OCC(F)(F)F)ccc1OCC(F)(F)F | ? | ? | -0.2 | 12.9
CCOc1ccc(C(c2c(O)nc(SC)n(C)c2=O)c2c(O)nc(SC)n(C)c2=O)cc1 | 22263* | 0.2 | 0.9 | 3.9
COc1ccccc1N1CCN(C(=O)Nc2ccc(F)c(Cl)c2)CC1 | 2530 | -2.1 | 0.1 | -0.4
Cc1ccc(CNC(=O)c2c(C)cc(=O)oc2C)cc1 | 10776 | -2.8 | -0.7 | 3.3
O=C(COc1ccc(S(=O)(=O)NC2CCCCC2)cc1Cl)Nc1ccc2c(c1)OCO2 | 25024* | -3.4 | -3.5 | -6.9
CCc1ccc(OCC(=O)Nc2ccc(-c3cc4ccccc4oc3=O)c(OC)c2)cc1 | 2529 | 0.9 | 0.5 | -5.5
COc1cc(N2CCCC2)c(OC)cc1/C=C(/C#N)c1ccc(Br)cc1 | 20296* | -1.3 | 0.8 | -1.5
COCCCN(C(C)=O)c1nc(-c2ccc(OC)cc2)cs1 | 21678* | -0.6 | 2.8 | 3.4
O=C(O)c1cc(S(=O)(=O)N2CCCCC2)ccc1Cl | 3030 | 2.9 | -1.4 | ?
COc1cccc(-c2cc(C(=O)Nc3cccnc3Cl)no2)c1 | 5786 | 0.2 | -0.3 | -0.9
O=C(Nc1cccc(C(=O)O)c1)/C(=C\c1ccccc1)NC(=O)c1ccco1 | 3863 | -7.9 | -0.2 | 0.4
CCOC(=O)N1CCC(NC(=O)CCc2c(C)nc3c(c(C)nn3C(C)(C)C)c2C)CC1 | 21418* | 1.1 | 4.3 | 4.2
CCn1c(CNC(=O)c2ccco2)nnc1SCC(=O)Nc1ccc(Br)cc1F | 20415* | -5.3 | 4.9 | 7.6
Cc1ccccc1NC(=O)Cc1nc(CSc2nnc(C3CCCCC3)n2N)cs1 | 22506* | -1.4 | 1.4 | -0.5
CCc1cccc(C)c1NC(=O)c1cc(C)oc1C | 22641* | -3.8 | 1.5 | -0.4
COc1ccc(O)c(CN2CCC(n3nccc3NC(=O)c3ccccc3Cl)CC2)c1 | 6355 | 0.2 | -1.4 | -12.9
COC(=O)c1cc(NC(=O)c2ccccc2)c(=O)oc1/C=C/Nc1ccc(Oc2ccccc2)cc1 | 97551* | 16.6 | 42.8* | 54.0*
CC1CCc2sc(C(=O)NCCCn3ccnc3)cc2C1 (stereo not drawn) | 4998 | 2.7 | 0.1 | -2.9
Cc1nnc(SCC(=O)Nc2cccc(S(=O)(=O)N3CCCC3)c2)n1C1CC1 | 3632 | 0.6 | 0.1 | -2.1
CCc1noc(C)c1C(=O)OCC(=O)c1ccc(OC)c(OC)c1 | 3159 | -5.3 | -0.4 | 3.4
O=C(c1cnccn1)N1CCN(S(=O)(=O)c2ccc3ccccc3c2)CC1 | 3276 | -5.1 | 0.4 | 1.8
COc1ccc(-c2nc(-n3c(C)c(C(C)=O)c(C(C)=O)c3C)sc2C)cc1OC | 5892 | -2.1 | -0.6 | -4.4
O=C(O)c1ccc2c(c1)NC(=O)C(N1CCCC1)S2 (stereo not drawn) | 15935 | -4.1 | 1.2 | 2.1
COc1ccc(Cl)cc1NC(=O)NC(C)c1ccncc1 (stereo not drawn) | 17204* | 0.1 | -2.4 | -4.0
Cc1ccc(S(=O)c2ccc([N+](=O)[O-])c3nonc23)cc1 (stereo not drawn) | 2848 | 4.3 | 4.5 | 0.4
SMILES | Bead autofluor | Anthrax LF inh2 | BoNT-A LC inh2 | BoNT F protease
COc1cccc(-c2cc(C(=O)Nc3ccccc3SC)no2)c1 | 16463* | 0.7 | ? | -1.4
CCOC(=O)c1cccc(NC(=O)c2ccco2)c1 | 23498* | 1.1 | ? | -3.8
Cn1c(=O)cc(OCCCC(=O)NCc2ccco2)c2ccccc21 | 17294* | -2.5 | -1.8 | -3.0
CCc1c(C)c2ccc(OCC(=O)OC(C)C)c(C)c2oc1=O | 24390* | 1.2 | -1.2 | -1.9
CCC(NS(=O)(=O)c1c(C)[nH]c(=O)[nH]c1=O)C12CC3CC(CC(C3)C1)C2 (stereo not drawn) | 3272 | -4.2 | -0.1 | 10.4
Cc1ccc(OCC(=O)OCC(=O)N2c3ccccc3CC2C)cc1C (stereo not drawn) | 2920 | -2.4 | -0.5 | -12.5
CCOC(=O)c1cc(=O)n(Cc2ccccc2C)c2ccccc12 | 20854* | -1.3 | -0.3 | 0.2
Cc1ccc(-c2nnc(-c3cc(C)on3)o2)cc1 | 6332 | -6.0 | -0.1 | -8.7
COc1ccccc1N1CCN(C(=O)Nc2cccc(Cl)c2)CC1 | 17904* | -3.9 | ? | -12.9
CCN1CCN(c2oc(-c3ccc(OC)cc3)nc2C#N)CC1 | 16578* | -4.3 | -2.2 | -2.1
